Results taken from PubChem BioAssay (EPA / NIEHS).
Calls of active or inactive are those of the source. How the source made its calls: active means hit-call score of the fitted dose curve at least 0.9, where 1 is the maximum; inactive means score below 0.9.

How the values were obtained:
Details in all cases: mRNA level, 48 h; actives raise or lower the signal
[1] = read-out: Cytochrome P450 7A1 (Homo sapiens) (UniProt P22680); assay: LTEA_HepaRG_CYP7A1: Life Technologies and Expression Analysis (LTEA) Assay for Cytochrome P450 7A1 (CYP7A1) using HepaRG (AID 2283496)
Outline: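 Gene expression endpoint in human HepaRG liver cells treated for 48 h with test chemicals (up to 100 uM, 0.5% DMSO). Values come from bidirectional concentration-response fitting versus DMSO.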

[2] = read-out: Glutathione S-Transferase (GSTA2), GSTA2 (gene 2939); assay: LTEA_HepaRG_GSTA2: Life Technologies and Expression Analysis (LTEA) Assay for Glutathione S-Transferase (GSTA2) using HepaRG (AID 2283497)
Outline: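 Human HepaRG cells, plated 48 h, then exposed in serum-free induction medium for 48 h to eight half-log concentrations up to 100 uM in 0.5% DMSO, duplicate. GSTA2 mRNA by qRT-PCR, normalized to ACTB/GAPDH/POLR2A; bidirectional fit versus DMSO.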

[3] = read-out: Glutamate-cysteine ligase catalytic (GCLC), GCLC (gene 2729); assay: LTEA_HepaRG_GCLC: Life Technologies and Expression Analysis (LTEA) Assay for Glutamate-cysteine ligase catalytic (GCLC) using HepaRG (AID 2283498)
Outline: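 Differentiated human HepaRG cells, plated 48 h then switched to serum-free induction medium, were exposed in duplicate for 48 h to 8 half-log concentrations topping at 100 uM in 0.5% DMSO. GCLC mRNA was quantified by qRT-PCR against ACTB, GAPDH and POLR2A.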

[4] = read-out: growth arrest and DNA damage 45 (GADD45G), GADD45G (gene 10912); assay: LTEA_HepaRG_GADD45G: Life Technologies and Expression Analysis (LTEA) Assay for growth arrest and DNA damage 45 (GADD45G) using HepaRG (AID 2283499)
Outline: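 Differentiated human HepaRG cells in serum-free induction medium were exposed for 48 h to 8 half-log concentrations up to 100 uM in 0.5% DMSO, in duplicate. GADD45G mRNA was measured by TaqMan qRT-PCR, normalised to ACTB, GAPDH and POLR2A, and fitted bidirectionally against DMSO.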

[5] = read-out: Glutamate-cysteine ligase regulatory (GCLM), GCLM (gene 2730); assay: LTEA_HepaRG_GCLM: Life Technologies and Expression Analysis (LTEA) Assay for Glutamate-cysteine ligase regulatory (GCLM) using HepaRG (AID 2283500)
Outline: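 Differentiated human HepaRG cells exposed 48 h in serum-free induction medium to 8-point half-log concentrations (top 100 uM, 0.5% DMSO), in duplicate. GCLM mRNA quantified by qRT-PCR, normalized to ACTB, GAPDH, POLR2A; bidirectional fitting versus DMSO.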

[6] = read-out: Glutathione S-transferase M3 (GSTM3), GSTM3 (gene 2947); assay: LTEA_HepaRG_GSTM3: Life Technologies and Expression Analysis (LTEA) Assay for Glutathione S-transferase M3 (GSTM3) using HepaRG (AID 2283501)
Outline: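 Differentiated HepaRG cells in serum-free induction medium were exposed in duplicate for 48 h to 8 half-log concentrations up to 100 uM in 0.5% DMSO. GSTM3 mRNA was measured by TaqMan qRT-PCR, normalized to ACTB/GAPDH/POLR2A, and fitted bidirectionally versus DMSO.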

[7] = read-out: Heat shock 70 kDa protein 1 (HSPA1A), gene 3303; assay: LTEA_HepaRG_HSPA1A: Life Technologies and Expression Analysis (LTEA) Assay for Heat shock 70 kDa protein 1 (HSPA1A) using HepaRG (AID 2283502)
Outline: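 Differentiated human HepaRG cells in serum-free induction medium were exposed in duplicate for 48 h to eight concentrations (top 100 uM, half-log steps, 0.5% DMSO). HSPA1A mRNA was quantified by qRT-PCR, normalized to ACTB, GAPDH and POLR2A, and fitted bidirectionally against DMSO.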

[8] = read-out: Hypoxia-inducible factor 1-alpha (Homo sapiens) (UniProt Q16665); assay: LTEA_HepaRG_HIF1A: Life Technologies and Expression Analysis (LTEA) Assay for Hypoxia-inducible factor 1 (HIF1A) Trancription factor using HepaRG (AID 2283503)
Outline: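 HepaRG, 48 h exposure, 8-pt half-log series from 100 uM, 0.5% DMSO vehicle, duplicates. Readout: HIF1A transcript by qRT-PCR (Fluidigm array), housekeeping-normalised. Bidirectional curve fit vs DMSO baseline.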

[9] = read-out: 3-Hydroxy-3-Methylglutaryl-CoA Synthase 2 (HMGCS2), HMGCS2 (gene 3158); assay: LTEA_HepaRG_HMGCS2: Life Technologies and Expression Analysis (LTEA) Assay for 3-Hydroxy-3-Methylglutaryl-CoA Synthase 2 (HMGCS2) using HepaRG (AID 2283504)
Outline: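 Differentiated human HepaRG cells were exposed in duplicate for 48 h in serum-free induction medium to eight concentrations (top 100 uM, half-log steps, 0.5% DMSO). HMGCS2 mRNA was quantified by TaqMan qRT-PCR, normalised to ACTB, GAPDH and POLR2A, then fitted bidirectionally against DMSO.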

HGF (gene 3082) = assay: LTEA_HepaRG_HGF: Life Technologies and Expression Analysis (LTEA) Assay for Hepatocyte Growth Facto (HGF) using HepaRG (AID 2283505)
Outline: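 Differentiated human HepaRG cells in serum-free induction medium were exposed in duplicate for 48 h to eight concentrations (top 100 uM, half-log steps, 0.5% DMSO). HGF mRNA was quantified by qRT-PCR, normalized to ACTB, GAPDH and POLR2A.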

[10] = read-out: Insulin Like Growth Factor 1 (IGF1), IGF1 (gene 3479); assay: LTEA_HepaRG_IGF1: Life Technologies and Expression Analysis (LTEA) Assay for Insulin Like Growth Factor 1 (IGF1) using HepaRG (AID 2283506)
Outline: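 Differentiated human HepaRG cells were dosed for 48 h in serum-free induction medium with 0.5% DMSO, eight half-log concentrations up to 100 uM, in duplicate. IGF1 mRNA was quantified by qRT-PCR normalized to ACTB, GAPDH, POLR2A; bidirectional fitting versus DMSO.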

[11] = read-out: Intercellular Adhesion Molecule 1 (ICAM1), ICAM1 (gene 3383); assay: LTEA_HepaRG_ICAM1: Life Technologies and Expression Analysis (LTEA) Assay for Intercellular Adhesion Molecule 1 (ICAM1) using HepaRG (AID 2283507)
Outline: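 Differentiated HepaRG cells in serum-free induction medium were exposed in duplicate for 48 h to eight half-log concentrations up to 100 uM in 0.5% DMSO. Transcript levels were measured by qRT-PCR normalized to ACTB, GAPDH and POLR2A; bidirectional fits relative to DMSO.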

[12] = read-out: Insulin-like growth factor-binding protein 1 (IGFBP1), IGFBP1 (gene 3484); assay: LTEA_HepaRG_IGFBP1: Life Technologies and Expression Analysis (LTEA) Assay for Insulin-like growth factor-binding protein 1 (IGFBP1) using HepaRG (AID 2283508)
Outline: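 Differentiated human HepaRG cells in serum-free induction medium were exposed in duplicate for 48 h to eight concentrations, top 100 uM with half-log dilutions, in 0.5% DMSO. Transcript levels came from qRT-PCR normalised to ACTB, GAPDH and POLR2A, fitted bidirectionally against DMSO.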

[13] = read-out: Interleukin 6 (IL6), IL6 (gene 3569); assay: LTEA_HepaRG_IL6: Life Technologies and Expression Analysis (LTEA) Assay for Interleukin 6 (IL6) using HepaRG (AID 2283509)
Outline: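 Differentiated human HepaRG cells, plated 48 h then switched to serum-free induction medium, were exposed in duplicate for 48 h to eight half-log concentrations up to 100 uM in 0.5% DMSO. IL6 mRNA measured by qRT-PCR, normalized to ACTB/GAPDH/POLR2A.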

[14] = read-out: Interleukin 6 Receptor (IL6R), IL6R (gene 3570); assay: LTEA_HepaRG_IL6R: Life Technologies and Expression Analysis (LTEA) Assay for Interleukin 6 Receptor (IL6R) using HepaRG (AID 2283510)
Outline: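 Differentiated human HepaRG cells, plated 48 h then switched to serum-free induction medium, were dosed in duplicate for 48 h at eight half-log concentrations up to 100 uM in 0.5% DMSO. IL6R mRNA quantified by qRT-PCR, normalized to ACTB/GAPDH/POLR2A; bidirectional fit versus DMSO.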

[15] = read-out: Potassium channel subfamily K member 1 (KCNK1), KCNK1 (gene 3775); assay: LTEA_HepaRG_KCNK1: Life Technologies and Expression Analysis (LTEA) Assay for Potassium channel subfamily K member 1 (KCNK1) using HepaRG (AID 2283511)
Outline: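 Differentiated human HepaRG cells in serum-free induction medium were exposed in duplicate for 48 h to 8 half-log concentrations up to 100 uM in 0.5% DMSO. KCNK1 mRNA was measured by TaqMan qRT-PCR, normalized to ACTB, GAPDH and POLR2A, and fitted bidirectionally versus DMSO.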

[16] = read-out: Keratin 19 (KRT19), KRT19 (gene 3880); assay: LTEA_HepaRG_KRT19: Life Technologies and Expression Analysis (LTEA) Assay for Keratin 19 (KRT19) using HepaRG (AID 2283512)
Outline: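 Differentiated human HepaRG cells, plated 48 h, were exposed in duplicate for 48 h in serum-free induction medium to eight half-log concentrations up to 100 uM in 0.5% DMSO. KRT19 mRNA was quantified by qRT-PCR, normalized to ACTB, GAPDH and POLR2A, and fitted bidirectionally versus DMSO.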

[17] = read-out: JUN Transcription Factor, JUN (gene 3725); assay: LTEA_HepaRG_JUN: Life Technologies and Expression Analysis (LTEA) Assay for JUN Transcription Factor using HepaRG (AID 2283513)
Outline: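 Differentiated HepaRG cells were exposed to chemicals for 48 h in serum-free induction medium, 8 concentrations from 100 uM in half-log steps, 0.5% DMSO vehicle, in duplicate. JUN mRNA was quantified by TaqMan qRT-PCR, normalized to ACTB, GAPDH, POLR2A.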

[18] = read-out: Lipase C (LIPC), LIPC (gene 3990); assay: LTEA_HepaRG_LIPC: Life Technologies and Expression Analysis (LTEA) Assay for Lipase C (LIPC) using HepaRG (AID 2283514)
Outline: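 Differentiated human HepaRG cells in serum-free induction medium were exposed in duplicate for 48 h to eight concentrations (top 100 uM, half-log steps, 0.5% DMSO). LIPC mRNA was quantified by TaqMan qRT-PCR, normalized to ACTB, GAPDH and POLR2A, with bidirectional fitting versus DMSO.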

[19] = read-out: Lipoprotein lipase (LPL), LPL (gene 4023); assay: LTEA_HepaRG_LPL: Life Technologies and Expression Analysis (LTEA) Assay for Lipoprotein lipase (LPL) using HepaRG (AID 2283515)
Outline: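 Differentiated human HepaRG cells in serum-free induction medium were exposed in duplicate for 48 h to eight half-log concentrations (top 100 uM) in 0.5% DMSO. LPL mRNA was quantified by TaqMan qRT-PCR, normalized to ACTB, GAPDH and POLR2A.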

Measured: AC50

Sequence of Hypoxia-inducible factor 1-alpha (Homo sapiens) (Q16665 whole entry, looked up): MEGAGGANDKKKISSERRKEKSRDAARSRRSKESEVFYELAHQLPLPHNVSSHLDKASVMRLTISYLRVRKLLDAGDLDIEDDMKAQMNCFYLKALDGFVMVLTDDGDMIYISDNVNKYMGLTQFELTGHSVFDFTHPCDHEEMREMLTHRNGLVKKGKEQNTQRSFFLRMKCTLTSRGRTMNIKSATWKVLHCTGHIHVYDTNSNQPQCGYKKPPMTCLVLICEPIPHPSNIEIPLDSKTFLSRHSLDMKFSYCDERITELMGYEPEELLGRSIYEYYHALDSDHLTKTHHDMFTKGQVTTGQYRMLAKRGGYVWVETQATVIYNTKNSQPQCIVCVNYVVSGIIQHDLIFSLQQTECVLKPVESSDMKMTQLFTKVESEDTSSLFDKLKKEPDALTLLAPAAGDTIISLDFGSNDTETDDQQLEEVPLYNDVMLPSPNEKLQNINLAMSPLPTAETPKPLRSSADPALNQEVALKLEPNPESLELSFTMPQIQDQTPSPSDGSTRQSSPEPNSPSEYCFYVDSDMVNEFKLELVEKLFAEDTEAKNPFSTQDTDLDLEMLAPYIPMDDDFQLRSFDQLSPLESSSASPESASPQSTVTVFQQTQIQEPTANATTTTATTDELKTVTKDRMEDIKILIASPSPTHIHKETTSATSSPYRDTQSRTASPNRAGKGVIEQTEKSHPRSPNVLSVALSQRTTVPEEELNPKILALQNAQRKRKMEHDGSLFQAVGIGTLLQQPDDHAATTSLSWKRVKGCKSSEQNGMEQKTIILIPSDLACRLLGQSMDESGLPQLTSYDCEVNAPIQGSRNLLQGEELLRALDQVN

COc1ccc(C(c2ccc(OC)cc2)C(Cl)(Cl)Cl)cc1
active: [1] 40.2 µM | [2] 90.3 µM | [3] 76.3 µM | [4] 56.2 µM | [5] 49.8 µM | [7] 29.8 µM | [9] 91.8 µM | [10] 56.5 µM | [12] 72.3 µM | [16] 74.2 µM | [18] 85.8 µM | [19] 76.6 µM
inactive: [6] | [8] | HGF (gene 3082) | [11] | [13] | [14] | [15] | [17]

C=CCC1=C(C)[C@@H](OC(=O)[C@@H]2[C@@H](C=C(C)C)C2(C)C)CC1=O
active: [9] 50 µM | [10] 50 µM | [18] 81.5 µM
inactive: all other assays above
